TRPV1 agonist – HTS Assay for Compounds that Act as Agonists of the Vanilloid Receptor 1. Transient receptor potential cation channel subfamily V member 1 (Homo sapiens), Q8NER1. TRPV1-expressing cells, Fluo-8 calcium influx, agonist mode. activation, % at 8.33 µM. 320,000 compounds, 0.19% hits; in the data active = activation above about 80%; inconclusive = between about 30% and that limit
Target sequence (Q8NER1 whole entry, looked up): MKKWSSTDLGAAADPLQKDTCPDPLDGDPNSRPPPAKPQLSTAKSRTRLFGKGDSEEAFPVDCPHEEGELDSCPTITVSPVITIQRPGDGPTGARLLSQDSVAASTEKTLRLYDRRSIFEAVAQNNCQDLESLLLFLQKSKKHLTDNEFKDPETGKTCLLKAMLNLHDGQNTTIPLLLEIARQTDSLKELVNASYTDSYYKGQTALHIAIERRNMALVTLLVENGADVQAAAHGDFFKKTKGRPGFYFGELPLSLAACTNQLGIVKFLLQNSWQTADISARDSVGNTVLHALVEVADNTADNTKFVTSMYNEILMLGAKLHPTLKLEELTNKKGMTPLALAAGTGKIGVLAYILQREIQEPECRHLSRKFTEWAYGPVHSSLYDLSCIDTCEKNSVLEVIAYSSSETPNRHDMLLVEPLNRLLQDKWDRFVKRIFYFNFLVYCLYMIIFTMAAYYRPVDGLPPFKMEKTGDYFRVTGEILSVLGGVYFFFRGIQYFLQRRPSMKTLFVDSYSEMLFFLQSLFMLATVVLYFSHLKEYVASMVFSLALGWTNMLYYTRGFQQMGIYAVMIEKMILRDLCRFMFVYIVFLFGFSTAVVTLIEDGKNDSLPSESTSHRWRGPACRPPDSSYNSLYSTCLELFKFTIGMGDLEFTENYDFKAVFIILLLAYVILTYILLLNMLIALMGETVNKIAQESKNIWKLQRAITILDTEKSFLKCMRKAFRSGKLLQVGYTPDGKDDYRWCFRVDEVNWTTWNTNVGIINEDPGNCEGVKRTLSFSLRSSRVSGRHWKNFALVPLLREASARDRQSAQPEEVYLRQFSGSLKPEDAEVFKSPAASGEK
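TRPV1-expressing cells were cultured overnight at 35.5C and loaded with Fluo-8 calcium dye for 40 to 90 min at room temperature. After a 10 s baseline, compound was added and calcium influx was read kinetically for 3 min (ex 480/em 520 nm).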
TRPML1 ag – qHTS for Agonists of the Human Mucolipin Transient Receptor Potential 1 (TRPML1); Mucolipin-1 (Homo sapiens), Q9GZU1; TRPML1-expressing cells, Ca2+ dye fluorescence, FDSS; activation, % (no concentration beside the values); 410,000 compounds, 0.12% hits; in the data active = activation above about 50%; inconclusive = mostly about 30% to 49%
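Tet-induced TRPML1-DL cells, 1,500 per well, cultured overnight, were loaded with a no-wash Ca2+ dye for 45–90 min. Calcium fluorescence was recorded on the FDSS for 110 s after compound addition, before the EC80 agonist (4 uM 54-4) was added.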
TRPV1 potentiator – HTS Assay for Compounds that Act as Potentiators of the Vanilloid Receptor 1; Transient receptor potential cation channel subfamily V member 1 (Homo sapiens), Q8NER1; TRPV1-expressing cells, Fluo-8 calcium influx, capsaicin EC20 potentiation; potentiation, % at 8.33 µM; 320,000 compounds, 0.02% hits; in the data active = potentiation above about 80%; inconclusive = between about 30% and that limit
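TRPV1-expressing cells were cultured overnight at 35.5C and loaded with Fluo-8 calcium dye for 40 to 90 min at room temperature. After a 10 s baseline, compound was added and calcium influx was read kinetically for 3 min (ex 480/em 520 nm).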
A-T KAP1 phos – qHTS Assay for Identifying a Potential Treatment of Ataxia-Telangiectasia | 320,000 compounds, 0.19% hits | Potency, µM (highest dose often 57.5 µM), actives largely listed as activators | F2112 A-T fibroblasts, KAP-1 phosphorylation AlphaLISA; neocarzinostatin DNA damage 30 min before lysis; active = well fitted activation curve with a large enough effect; inconclusive = small, poorly fitted or top-dose-only effect; inactive = no such curve, though single readings can be large or run the other way; note: nearly all actives have a fitted effect of over 45% in size
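hTERT-immortalized A-T patient fibroblasts (F2112), 500 cells/well in OPTI-MEM, 1% FBS, got compounds for 60 min, then NCS for 30 min at 37C. Lysates were then assayed for phospho-KAP-1 by AlphaLISA (anti-pKAP1 donor, anti-KAP1 acceptor beads), 6 hr at 25C.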
TRPML1 blocker – qHTS for Inhibitors of the Human Mucolipin Transient Receptor Potential 1 (TRPML1); Mucolipin-1 (Homo sapiens), Q9GZU1; TRPML1-inducible cells, Ca2+ dye fluorescence, FDSS; active compounds read low; inhibition of EC80 agonist-evoked calcium signal; activity change, negative = inhibition, % (test concentration not listed); 390,000 compounds, 0.02% hits; AID 624415, 2012; in the data active = activity change below about -50%; inconclusive = between about -30% and that limit;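 note: stimulus is agonist 54-4 at its EC80 concentration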
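Tet-induced TRPML1-DL cells loaded with Ca8 no-wash calcium dye were read kinetically on FDSS. Compound addition was followed by EC80 agonist 54-4 (4 uM final); inhibition was read over 110 s.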
Large screens that a line does not name were inactive. Compounds with a hit are over-represented: about 0.41% of the library has one in this group of screens.

Cc1cc(Cl)ccc1OCC(=O)Nc1ccccc1N1CCOCC1	TRPML1 ag 75
Cc1nc(N2CCOCC2)c2c(C)c(C(=O)Nc3ccccc3C(F)(F)F)sc2n1	TRPV1 agonist 91
COC(=O)C1=CN(C(C)C)C=C(C(=O)OC)C1c1cccc(OC)c1	none
Cc1ccc(NC(=O)C(=Cc2ccc(C(=O)O)cc2)C(=O)Nc2ccc(C)cc2C)c(C)c1	A-T KAP1 phos 20µM
CCN(CC)c1ccc2cc(-c3nc4ccccc4n3C)c(=O)oc2c1	TRPML1 ag 61, A-T KAP1 phos inconclusive (no result: TRPV1 agonist, TRPV1 potentiator)
COc1cc(/C=C/c2ccc3ccccc3n2)cc(OC)c1OC	none (no result: TRPV1 agonist, TRPV1 potentiator, A-T KAP1 phos, TRPML1 blocker)
C=C1C=C(C(F)F)n2ncc(C(=O)Nc3ccc(C(C)CC)cc3)c2N1 (centres undefined)	none (no result: TRPML1 ag, A-T KAP1 phos, TRPML1 blocker)
O=C(COc1ccc(F)cc1Br)Nc1ccccc1N1CCCC1	none (no result: TRPV1 agonist, TRPV1 potentiator, A-T KAP1 phos)
Cc1nc(N2CCOCC2)c2c(C)c(C(=O)Nc3ccccc3Cl)sc2n1	TRPV1 agonist inconclusive
CC(C)(C)CC(C)(C)N=C1Nc2cc(Cl)c(Cl)cc2N[C@]12C[C@H]1CCCC(=O)N3CC[C@@H](C2)[C@@H]13	none (no result: TRPV1 agonist, TRPV1 potentiator, A-T KAP1 phos, TRPML1 blocker)
COc1ccc(CN2CCN(c3ncnc4scc(-c5ccc(F)cc5)c34)CC2)cc1	A-T KAP1 phos 14µM
Nc1ccc(/C=C/c2nc3ccccc3s2)cc1	none (no result: TRPV1 agonist, TRPV1 potentiator, A-T KAP1 phos, TRPML1 blocker)
O=C(c1ccc(-c2nc3ccccc3s2)o1)N1CCN(c2ccccc2O)CC1	none
CCN(CC)c1ccc(/C=C/c2ccncc2)cc1	none (no result: TRPV1 agonist, TRPV1 potentiator, A-T KAP1 phos, TRPML1 blocker)
COc1ccc(C(O)c2nc3ccccc3n2C(C)C)cc1 (centres undefined)	TRPV1 potentiator inconclusive, A-T KAP1 phos 28µM (no result: TRPML1 ag, TRPML1 blocker)
CCN(CC)c1ccc2cc(-c3nnc(-c4ccccc4)o3)c(=O)oc2c1	TRPV1 agonist 101, TRPML1 ag 72
Cc1ccc(C=C(C#N)C(=O)c2ccccc2)cc1	none (no result: TRPV1 agonist, TRPV1 potentiator, A-T KAP1 phos, TRPML1 blocker)
CCN(CC)c1ccc2cc(C(=O)c3cccs3)c(=O)oc2c1	TRPML1 ag 84 (no result: TRPV1 agonist, TRPV1 potentiator, A-T KAP1 phos, TRPML1 blocker)
CCN(CC)c1ccc(/C=C(\C#N)C(=O)c2ccc(Br)cc2)cc1	TRPV1 agonist inconclusive, TRPML1 ag 79
CC(C)(C)c1ccc(O)c(N=Cc2cccc([N+](=O)[O-])c2)c1	none (no result: TRPV1 agonist, TRPV1 potentiator, A-T KAP1 phos, TRPML1 blocker)
C=CCc1ccc(OCC(O)CN2CCCCC2)c(OC)c1 (centres undefined)	none
CN(C)/C=C1\C=C2C(=O)c3ccccc3N2C1=O	TRPV1 agonist 93, TRPML1 ag 57, TRPML1 blocker inconclusive
CSc1ccc(/C=C2\C=C(C(O)c3ccc(SC)cc3)c3ccccc32)cc1 (centres undefined)	none (no result: TRPV1 agonist, TRPV1 potentiator, A-T KAP1 phos, TRPML1 blocker)
OCC[N+]1(CCc2ccccc2)CCOCC1	none (no result: TRPV1 agonist, TRPV1 potentiator, A-T KAP1 phos, TRPML1 blocker)
O=C(Nc1nnc(-c2ccccc2Cl)o1)c1nc2ccccc2s1	TRPML1 ag 65
Cc1cccc(Cn2cnc3c(cnn3C(C)(C)C)c2=O)c1	none (no result: TRPV1 agonist, TRPV1 potentiator, A-T KAP1 phos)
O=C(O)c1ccc(-c2nc3ccccc3s2)o1	A-T KAP1 phos 4.5µM (no result: TRPML1 ag, TRPML1 blocker)
CN(C)c1ccc(/C=C(\C#N)C(=O)c2ccccc2)cc1	TRPV1 agonist 84, TRPML1 ag 72, TRPML1 blocker inconclusive
CCN(CC)c1ccc(/C=C(\C#N)C(N)=O)cc1	none
COc1cc(/C=C2/C=Cc3ccccc32)ccc1N(C)C	none (no result: TRPV1 agonist, TRPV1 potentiator, A-T KAP1 phos, TRPML1 blocker)
O=C(NCc1cccnc1)C1CCC(c2ccc(Cl)cc2)CC1 (centres undefined)	TRPV1 agonist 115
O=C(Nc1ccc(N2CCCCC2)cc1)c1ccc2ccccc2n1	TRPV1 agonist inconclusive, TRPML1 ag 87, TRPML1 blocker inconclusive
COc1ccc(Nc2ncnc3ccc(C)cc23)cc1	TRPV1 agonist 81
O=C(COc1ccc(F)cc1Br)Nc1ccccc1N1CCOCC1	TRPV1 agonist inconclusive, TRPML1 ag 71
Cc1nc(N2CCN(c3ccccn3)CC2)c2c(C)c(C(=O)Nc3ccc(F)cc3Cl)sc2n1	TRPML1 ag 97
Cc1ccc(C(O)c2nc3ccccc3n2C(C)C)cc1 (centres undefined)	none
CCCC[n+]1c(/C=C/c2ccc(N(C)C)cc2)sc2ccccc21	none (no result: TRPV1 agonist, TRPV1 potentiator, A-T KAP1 phos, TRPML1 blocker)
O=c1c2ccccc2oc2ccc(-c3ccoc3)cc12	none (no result: TRPV1 agonist, TRPV1 potentiator, A-T KAP1 phos, TRPML1 blocker)
CCCCCCCCCC[n+]1ccc(/C=C/c2ccc(N(C)C)cc2)c2ccccc21	TRPML1 ag 57 (no result: TRPV1 agonist, TRPV1 potentiator, A-T KAP1 phos, TRPML1 blocker)
O=C(O)CCC(=O)NN1C(=O)c2ccccc2NC1c1ccco1 (centres undefined)	A-T KAP1 phos 0.79µM (no result: TRPML1 ag, TRPML1 blocker)
CCN(C(=O)COC(=O)c1cncc(Br)c1)C1CCS(=O)(=O)C1 (centres undefined)	TRPV1 potentiator 80
COC(=O)C1=CN(C(C)C)C=C(C(=O)OC)C1c1cc(Br)c(OC)c(OC)c1	A-T KAP1 phos 20µM
CN(C)Cc1c(O)ccc2cc(-c3nc4ccccc4n3C)c(=O)oc12	none
Cc1ccccc1OCC(=O)Nc1ccccc1N1CCCCC1	A-T KAP1 phos 32µM
N#CCN1C(=O)C(=O)N(Cc2cccc(Cl)c2)C1=O	A-T KAP1 phos 0.71µM
CCN(CC)c1ccc2cc(-c3nc4ccccc4[nH]3)c(=O)oc2c1	TRPV1 agonist 152, TRPML1 ag 97, A-T KAP1 phos inconclusive, TRPML1 blocker inconclusive
Cn1c(C(c2cc3ccccc3n2C)c2cc3ccccc3n2C)cc2ccccc21	none (no result: TRPV1 agonist, TRPV1 potentiator, A-T KAP1 phos, TRPML1 blocker)
CCc1ccc(NC(=O)c2cc(C(C)C)on2)cc1	TRPV1 agonist 82
C=CCc1ccc(OCC(O)CN2CCN(c3ccccc3)CC2)c(OC)c1 (centres undefined)	A-T KAP1 phos 20µM

Screens: PubChem BioAssay, National Center for Advancing Translational Sciences (NCATS)
